Assay outcomes: PubChem, National Center for Advancing Translational Sciences (NCATS)
Rows were chosen to be rich in hits. Some 21% of all compounds tested hit in one or more screens of this group.
RORg inh: ROR gamma (mouse) transcription inhibition; Drosophila S2 Gal4-RORgamma UAS-luciferase reporter, 20 h; Potency, µM (top dose mostly 53.6 µM), usual class: inhibitors; hit rate 5.4% among 310,000; AID 2551; note: nearly all actives have a fitted effect of over 60% in size
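Drosophila Schneider cells stably carrying a metallothionein-driven Gal4 DBD–ROR gamma fusion and a UAS-Photinus luciferase reporter were exposed to compound for 1 hr, then induced with copper sulfate (700 uM final) for 20 hr at ambient temperature before luminescence reading.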
ELG1 repair inh: inhibitors of ELG1-dependent DNA repair in HEK293T cells; hit rate 2.3% among 330,000; Potency, µM (top dose mostly 46.1 µM), most hits filed as inhibitors; HEK293T ELG1-luciferase reporter, luminescence, 16 h; DNA damage induced by 5-fluorouridine; AID 504467; note: nearly all actives have a fitted effect of over 55% in size
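Step one: seed 2,000 cells per well. Step two: pin-transfer compound or DMSO alongside 5-fluorouridine. Step three: incubate 16 hr, 37 °C, 5% CO2. Step four: add ONE-Glo, wait 30 min, read luminescence.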
DT40 TDP1 CPT: growth inhibition of DT40 Tdp1-/-;hTDP1 cells with camptothecin (screen for TDP1 inhibitors). chicken DT40 Tdp1-/-;hTDP1 cells + 20 nM CPT, ATP luminescence, 48 h. hit rate 12% among 420,000. Potency, µM (top dose mostly 46.2 µM), hits mostly inhibitors; note: nearly all actives have a fitted effect of over 55% in size
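Chicken DT40 Tdp1-/- cells stably complemented with human TDP1 were seeded at 400 cells/well in medium containing 20 nM camptothecin, exposed to pin-transferred compounds, and grown at 37 °C for at least 48 hr. Viability was read as ATP luminescence.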
VP16 counter: counter-screen for ROR gamma inhibitors: Gal4-VP16 reporter | hit rate 3.5% among 310,000 | Drosophila S2 Gal4-VP16 UAS-luciferase, luminescence, 20 h | Potency, µM (highest dose often 53.6 µM), hits mostly inhibitors;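 note: Gal4-VP16 expression switched on by copper sulfate through the metallothionein promoter; nearly all actives have a fitted effect of over 50% in size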
TDP1 cell noCPT: qHTS for Inhibitors of human tyrosyl-DNA phosphodiesterase 1 (TDP1): qHTS in cells in absence of CPT. AID 686978, 2013. hit rate 15% among 420,000. DT40 Tdp1-/- hTDP1 cells, no CPT, ATP luminescence, 48 h. Potency, µM (titrated, usually from 46.2 µM), actives largely listed as inhibitors; note: nearly all actives have a fitted effect of over 55% in size
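Seeded 400 DT40-hTDP1 cells/well (vehicle DMSO, no 20 nM CPT); pinned compounds; ≥48 hr at 37 °C; CellTiter-Glo luminescence as viability measure.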
IL1B secr inh: inflammasome signaling inhibition, IL-1 beta readout | THP-1 LPS/ATP IL-1B secretion, AlphaLISA, 16 h; hits give low values | hit rate 4.7% among 360,000 | activity change, % at 57.5 µM | AID 743279; in the data active = activity change below about -50%; inconclusive = mostly about -30% to -49%
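Secreted IL-1B measured by AlphaLISA bead assay after 16 h compound exposure of THP-1 cells; compounds (final up to 57.5 uM) added 1 h before LPS (250 ng/mL) and ATP (1.25 mM) stimulation; lower signal means less secretion.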
ELG1 FLuc counter: luciferase inhibition in cell-free luciferin readout for ELG1 hits. shares compounds with ELG1 repair inh. Potency, µM (highest dose often 46.1 µM), most hits filed as inhibitors. cell-free firefly luciferase luminescence counter-screen, ViewLux. hit rate 3% among 350. AID 624247
ELG1-Luc inh: confirmation of human ELG1-dependent DNA repair inhibitors. shares compounds with ELG1 repair inh. HEK293T ELG1-luciferase levels, luminescence; cells co-treated with 5-fluorouridine. Potency, µM (highest dose often 46.1 µM), most hits filed as inhibitors. hit rate 68% among 670. AID 624248; note: nearly all actives have a fitted effect of over 55% in size
Target sequence (Q96QE3 whole entry, looked up): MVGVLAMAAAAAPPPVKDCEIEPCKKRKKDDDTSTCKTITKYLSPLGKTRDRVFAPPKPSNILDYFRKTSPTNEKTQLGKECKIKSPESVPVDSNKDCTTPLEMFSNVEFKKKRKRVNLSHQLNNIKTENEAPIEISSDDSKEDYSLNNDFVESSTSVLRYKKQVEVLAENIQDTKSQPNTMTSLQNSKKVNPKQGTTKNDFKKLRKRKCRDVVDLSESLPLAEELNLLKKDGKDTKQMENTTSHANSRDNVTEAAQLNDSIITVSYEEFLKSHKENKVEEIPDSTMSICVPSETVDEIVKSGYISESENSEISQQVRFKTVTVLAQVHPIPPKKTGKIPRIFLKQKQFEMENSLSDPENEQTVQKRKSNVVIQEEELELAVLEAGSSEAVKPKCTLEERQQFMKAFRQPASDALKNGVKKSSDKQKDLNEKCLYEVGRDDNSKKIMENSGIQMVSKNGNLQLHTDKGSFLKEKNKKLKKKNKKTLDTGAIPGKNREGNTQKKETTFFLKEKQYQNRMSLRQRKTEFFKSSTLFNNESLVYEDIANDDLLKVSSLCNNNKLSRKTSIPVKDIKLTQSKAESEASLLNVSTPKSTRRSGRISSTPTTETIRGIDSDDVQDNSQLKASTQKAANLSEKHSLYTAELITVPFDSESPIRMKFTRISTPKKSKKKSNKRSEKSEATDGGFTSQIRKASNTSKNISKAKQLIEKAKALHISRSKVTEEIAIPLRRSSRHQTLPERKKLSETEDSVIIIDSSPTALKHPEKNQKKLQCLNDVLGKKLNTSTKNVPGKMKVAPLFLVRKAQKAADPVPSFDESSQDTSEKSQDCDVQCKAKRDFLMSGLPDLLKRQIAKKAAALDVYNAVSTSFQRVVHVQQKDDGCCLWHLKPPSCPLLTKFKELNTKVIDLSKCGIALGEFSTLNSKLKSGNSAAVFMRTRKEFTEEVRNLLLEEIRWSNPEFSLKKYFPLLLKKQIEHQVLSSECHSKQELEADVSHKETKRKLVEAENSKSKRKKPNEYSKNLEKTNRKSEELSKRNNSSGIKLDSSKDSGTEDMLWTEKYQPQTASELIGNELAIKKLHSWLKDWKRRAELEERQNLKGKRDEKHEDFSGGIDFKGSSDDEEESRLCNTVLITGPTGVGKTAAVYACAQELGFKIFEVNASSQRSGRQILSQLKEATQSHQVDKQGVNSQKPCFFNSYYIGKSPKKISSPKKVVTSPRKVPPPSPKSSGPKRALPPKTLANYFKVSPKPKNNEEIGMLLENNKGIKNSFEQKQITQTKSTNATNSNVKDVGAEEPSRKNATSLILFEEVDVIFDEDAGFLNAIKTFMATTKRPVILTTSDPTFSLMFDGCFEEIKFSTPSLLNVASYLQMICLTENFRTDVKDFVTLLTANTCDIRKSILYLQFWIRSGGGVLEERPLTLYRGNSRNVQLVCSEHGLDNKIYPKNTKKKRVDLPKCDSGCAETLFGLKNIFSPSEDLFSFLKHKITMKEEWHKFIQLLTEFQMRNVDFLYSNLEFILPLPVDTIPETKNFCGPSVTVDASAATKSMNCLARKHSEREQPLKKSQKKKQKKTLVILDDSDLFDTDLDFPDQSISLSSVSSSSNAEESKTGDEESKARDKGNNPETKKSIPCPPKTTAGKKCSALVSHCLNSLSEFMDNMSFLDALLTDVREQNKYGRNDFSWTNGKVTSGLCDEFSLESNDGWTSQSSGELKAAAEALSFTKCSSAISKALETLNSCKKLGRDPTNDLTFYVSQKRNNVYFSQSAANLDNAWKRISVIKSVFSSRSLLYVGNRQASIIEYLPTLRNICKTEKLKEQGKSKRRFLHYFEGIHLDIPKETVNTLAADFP
ELG1-Luc MMS: inhibits ELG1-dependent repair under MMS stimulation in HEK293T cells; shares compounds with ELG1 repair inh; HEK293T luciferase-tagged ELG1 level, MMS stimulated; Potency, µM (top dose mostly 46.1 µM), most hits filed as inhibitors; hit rate 53% among 670; AID 624249; note: nearly all actives have a fitted effect of over 60% in size
ELG1 5FU viab: confirmation of ELG1 repair inhibitors: viability with 5FU | Potency, µM (series often up to 46.1 µM), usual class: cytotoxic | 670 tested, under 10 active | cell viability with 5-FU, ELG1-dependent repair | shares compounds with ELG1 repair inh;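 note: ELG1-luc HEK293T cells cotreated with 5-fluorouridine at 10 µM final; viability measured 16 h after compound addition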
ELG1 MMS cell: confirmation of ELG1 repair inhibitors: viability with MMS | shares compounds with ELG1 repair inh | Cell viability with MMS, ELG1-dependent DNA repair | Potency, µM (highest dose often 46.1 µM), usual class: cytotoxic | hit rate 33% among 670 | AID 624251;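 note: ELG1-luc HEK293T cells co-treated with 10 µM MMS; viability read 16 h after compound addition; nearly all actives have a fitted effect of over 60% in size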
Cell viab unstim: counter-screen for ELG1 repair inhibitors: unstimulated cell viability; shares compounds with ELG1 repair inh; Potency, µM (titrated, usually from 45.9 µM), usual class: cytotoxic; hit rate 8% among 900; cell viability counter-screen, unstimulated, luminescence; AID 624252;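 note: compound exposure lasted 16 hours before reading; nearly all actives have a fitted effect of over 55% in size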
FLuc enzyme: counter-screen for ELG1 repair inhibitors: firefly luciferase inhibition; shares compounds with ELG1 repair inh; hit rate 10% among 350; purified firefly luciferase, luminescence counter-screen; Potency, µM (series often up to 57.5 µM), most hits filed as inhibitors
Hits are given with their value; 0 = inactive; ? = inconclusive; - = not tested or not shown; [ ] = remark or other dose. Unless noted, calls come from the whole dose curve; as a rule, active = well fitted curve in the direction sought with a large enough effect; inconclusive = small, poorly fitted or top-dose-only effect, or another doubt; inactive = no such curve, though single readings can be large; an effect the other way counts as inactive or inconclusive.

SMILES	RORg inh	ELG1 repair inh	DT40 TDP1 CPT	VP16 counter	TDP1 cell noCPT	IL1B secr inh	ELG1-Luc inh	ELG1-Luc MMS	ELG1 5FU viab	ELG1 MMS cell	Cell viab unstim	others
COc1ccc(NC(=O)Cn2nnc(C(=O)NCc3ccccc3Cl)c2N)cc1Cl	-	-	0	-	0	-	-	-	-	-	-
NC(=O)CSc1oc(-c2ccco2)nc1S(=O)(=O)c1ccc(Br)cc1	0	0	0	0	0	?	-	-	-	-	-
O=C(CCCCn1c(=O)c2ccccc2n(CC(=O)NC2CCCC2)c1=O)NCc1ccco1	0	0	0	0	0	0	-	-	-	-	-
COc1cc(/C=C/c2nc(N)nc(-c3ccccc3O)n2)cc(OC)c1OC	0	2.9µM	?	0	10µM	0	2.2µM	7.1µM	0	?	?
Cc1ccc2nc(SCC(=O)NCc3ccco3)[nH]c2c1	0	?	0	0	0	0	-	-	-	-	-
Cc1ncc2c(c1CNC(=O)c1cncs1)CCN(C(=O)c1ccc(C(F)(F)F)cc1)C2	-	-	0[9.04 µM]	-	0	-	-	-	-	-	-
O=C(Nc1ccc(-n2nncc2-c2ccccc2)cc1)c1ccccc1	-	-	0	-	0	-	-	-	-	-	-
COc1cc2c(C#CCCCO)c(-c3ccsc3)oc(=O)c2cc1OC	-	4.1µM	23µM	-	9.2µM	0	6.3µM	?	0	?	?
Cc1cc(C)cc(NC(=O)N2CCCC2C(=O)Nc2ccc(-n3cnnn3)cc2)c1 (configuration not stated)	0	?	?	0	?	0	?	0	?	0	0
COc1ccccc1NC(=O)CN1CCN(CC(=O)Nc2cc(C)ccc2OC)CC1	0	?	0	0	0	0	-	-	-	-	-
CCCCN(CCCNC(=O)c1c(C)oc2nc[nH]c(=O)c12)Cc1ccccc1	-	-	0	-	?	-	-	-	-	-	-
CC(=O)N1c2ccc(S(=O)(=O)N3CCC(C(=O)N4CCN(c5cc(Cl)ccc5C)CC4)CC3)cc2CC1C (configuration not stated)	0	?	10µM	0	9.2µM	0	14µM	?	0	0	?	ELG1 FLuc counter=0;FLuc enzyme=0
CC(C)(C)OC(=O)NCCCCCNC(=O)c1nc[nH]c1C(=O)NCC(=O)OCc1ccccc1	-	2.6µM	?	-	15µM	0	7.9µM	11µM	0	22µM	18µM
Cc1nc(/C=C/c2ccccc2)cc(/C=C/c2ccccc2)n1	0	0	0	?	?	0	-	-	-	-	-
CN1CCN(C2=C(Cl)C(=O)N(c3cccc(Cl)c3)C2=O)CC1	0	0	0	0	0	0	-	-	-	-	-
CC(C)(C)OC(=O)NCCCCCNC(=O)c1ncn(Cc2ccccc2)c1C(=O)NCCCCCNC(=O)OC(C)(C)C	-	4.1µM	?	-	16µM	0	7.1µM	0	?	?	0
O=C(Nc1ccccc1)c1nc[nH]c1C(=O)NCCCNC(=O)c1[nH]cnc1C(=O)Nc1ccccc1	-	2.9µM	?	-	15µM	0	4µM	11µM	?	0	0
O=S(=O)(Nc1ccc(F)cc1F)c1ccc(Br)s1	-	-	0	-	0	-	-	-	-	-	-
COc1ccccc1CN(Cc1nc2ccccc2c(=O)[nH]1)S(=O)(=O)c1ccc2ccccc2c1	?	3.66µM	3.66µM	0	5.62µM	0	7.91µM	6.28µM	?	15.8µM	17.7µM
Cc1c(NC(=O)c2cc(-c3cccs3)nc3ccccc23)c(=O)n(-c2ccccc2)n1C	0	2.91µM	?	0	20.6µM	-89.4	2.81µM	7.92µM	0	?	?	ELG1 FLuc counter=0;FLuc enzyme=0
CCCCCCN1C[C@H](n2cc(COC(=O)c3ccccc3)nn2)[C@@H](O)C[C@@H]1c1ccc(C)cc1	-	-	?	-	?	0	-	-	-	-	-
COC(=O)C1CCN(Cc2ccc3c(c2)CN(C(=O)C(C)N2CCOCC2)CCO3)CC1 (configuration not stated)	-	-	0	-	0	-	-	-	-	-	-
CCN(CC)C(=O)c1cc(-c2ccc(Cl)cc2)on1	-	-	0	-	0	-	-	-	-	-	-
C(=C\c1ccc2ccccc2n1)/c1ccc2ccccc2n1	-	-	12.6µM	-	?	-	-	-	-	-	0	ELG1 FLuc counter=0;FLuc enzyme=0.291µM
COc1ccc(C2CC(c3ccncc3)=NN2c2ccc(S(N)(=O)=O)cc2)cc1 (configuration not stated)	-	?	0	-	0	0	-	-	-	-	?
Cc1nc(N)nc(N)c1/C=C/C(C)(C)c1ccc(Cl)cc1	?	0.23µM	?	?	0.033µM	-106	7.9µM	14µM	?	?	0.056µM	ELG1 FLuc counter=?;FLuc enzyme=0
Cc1ccccc1-c1cc(NCCN2CCOCC2)ncn1	?	-	0	0	0	-	-	-	-	-	-
Cc1cccc(C)c1N1C(=O)c2ccccc2NC(=O)C1C(=O)NCc1ccco1 (configuration not stated)	-	-	0	-	0	0	-	-	-	-	-
Cc1cc2oc(C(=O)Nc3ccc(S(=O)(=O)Nc4ncccn4)cc3)cc(=O)c2cc1C	-	-	0	-	0	-	-	-	-	-	-
